An excerpt weighted towards active compounds, which were near 4.7% of everything screened.
TRHR PAM – allosteric enhancers of human TRH receptor. TRHR cells, fluo-8 calcium fluorescence, EC20 TRH enhancement. enhancement, % at 2 µM. AID 493056. hit rate 0.66% among 360,000. P34981; in the data active means enhancement above about 30%
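TRHR-expressing cells loaded with fluo-8 calcium dye were read kinetically (ex 480/em 530) during compound addition, then stimulated with an EC20 of TRH (10 nM final). Enhancement of the Gq-mediated intracellular calcium response was scored.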
D1 agonist – human D1 receptor agonism; P21728; hit rate 1% among 360,000; activation, % at 2 µM; HEK293 T-REx D1 cells, calcium flux, agonist mode
Target sequence (P21728 whole entry, looked up): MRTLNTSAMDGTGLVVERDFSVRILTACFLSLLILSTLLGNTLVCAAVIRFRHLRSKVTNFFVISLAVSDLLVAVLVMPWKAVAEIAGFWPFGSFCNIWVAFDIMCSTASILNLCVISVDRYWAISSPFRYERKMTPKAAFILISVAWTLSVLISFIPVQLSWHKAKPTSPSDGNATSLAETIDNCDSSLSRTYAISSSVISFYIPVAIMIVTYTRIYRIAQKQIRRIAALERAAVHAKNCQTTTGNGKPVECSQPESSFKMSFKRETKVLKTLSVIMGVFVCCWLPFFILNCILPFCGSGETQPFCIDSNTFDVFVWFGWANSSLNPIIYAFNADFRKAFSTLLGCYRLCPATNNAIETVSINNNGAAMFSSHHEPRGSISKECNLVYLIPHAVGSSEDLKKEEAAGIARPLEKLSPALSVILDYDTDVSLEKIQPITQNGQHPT
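Tetracycline-induced HEK293 TREx D1 cells, force-coupled to calcium signalling, were dye-loaded with a no-wash calcium kit. Compound was pin-added after a 10 s baseline. Fluorescence was read kinetically at 1 cycle/s for 180 s, with calcium rises flagged as agonism.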
D1 PAM – potentiators of human D1 dopamine receptor. P21728. HEK293 TREx D1 cells, calcium flux, dopamine EC20 potentiation. potentiation, % at 10 µM. hit rate 0.036% among 360,000; in the data active means potentiation above about 30%
TRHR ag – agonists of human TRH receptor; P34981; TRHR cells, calcium flux fluo-8, FDSS agonist mode; activation, % at 2 µM; hit rate 0.18% among 360,000; AID 493084
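In this calcium-flux screen, cells bearing human TRHR are dye-loaded with fluo-8, baselined for 10 cycles, then exposed to library compounds; positive kinetic calcium responses during the agonist phase mark hits, with TRH as control.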
D1 antagonist – blocks dopamine activation of the human D1 receptor; P21728; HEK293 TREx D1 cells, calcium flux, dopamine EC80; stronger effect = lower value; activity change, negative = inhibition, % at 10 µM; hit rate 3.2% among 360,000; in the data active means activity change below about -30%
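HEK293 T-REx cells expressing inducible, force-coupled D1 receptor; no-wash Ca dye, 30–90 min RT. Cmpd → 180 s read at 1 Hz → EC80 DA → 180 s read.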
Hits are given with their value; - = inactive; . = not tested or not shown; ! = not confirmed by another sample. Unless noted, no stated cut-off is given here; in the data, active means activation above about 30%; inactive means the rest.

SMILES	TRHR PAM	D1 agonist	D1 PAM	TRHR ag	D1 antagonist
CCCS(=O)(=O)N1CCN=C1SCc1cccc(C)c1	-	-	-	-	-30
N#Cc1ccc(OCC(=O)NCC2(N3CCCCC3)CCCCC2)cc1	-	-	-	-	-
Cc1cccc(N2C(=O)N(Cc3ccc(C(C)(C)C)cc3)c3ccccc3S2(=O)=O)c1	-	-	-	-	-47.6
Cc1noc(/C=C/c2ccco2)c1S(=O)(=O)N1CCC(C(=O)Nc2ccc(F)cc2F)CC1	-	-	-	-	-
Clc1cc(Br)ccc1OCCCNCc1ccccc1	-	55	-	-	-
CCc1ccc(-c2cc(C)no2)cc1S(=O)(=O)N1CCCN(Cc2ccc(F)cc2)C1	-	-	-	-	-31
CCOC(=O)c1noc2ncnc(N3CCN(c4cccc(C(F)(F)F)c4)CC3)c12	-	-	-	-	-
CCOc1ccc(OCC)c(Nc2nc3ccc(Cl)cc3n3cnnc23)c1	-	-	-	-	-36
CCOC(=O)CSc1nc(C)c(C(=O)OCC)s1	-	-	-	-	-35
Cc1cccc(N(CC(=O)NCCSc2nc3ccccc3s2)S(=O)(=O)c2ccccc2)c1	-	-	-	-	-
O=C(Nc1ccccc1)Nc1cccc(C(F)(F)F)c1	-	-	-	-	-37
Cc1ccccc1Cn1cnc2nc3c(cc2c1=O)CC(C)CC3 (stereo not drawn)	-	-	-	-	-
O=C(Nc1ccc2nc(SCC(=O)N3CCOCC3)sc2c1)c1ccccc1Cl	-	-	-	-	-
CCCNC(=O)CC(NS(=O)(=O)c1ccc(OC)cc1)c1ccco1 (stereo not drawn)	-	-	-	-	-
Cc1cccc2cc(CN(Cc3ccco3)C(=O)c3ccncc3)c(=O)[nH]c12	-	-	-	-	-70
COc1ccc(CCNCC(O)COc2cccc(Br)c2)cc1 (stereo not drawn)	-	30.0	-	-	-
NC(=O)C1CCN(c2nc(-c3cc4ccccc4o3)cs2)CC1	-	-	-	-	-33.4
O=C(N/N=C/c1cccc(Oc2ccccc2)c1)c1cccc(O)c1	-	-	-	-	-
CCS(=O)(=O)N1CCC2(CC1)OC(=O)C(C)=C2C(=O)NCc1ccccc1C	-	-	-	-	-54.3
COc1ccc(OC2CCN(S(=O)(=O)c3ccc(OC)cc3)CC2)cc1	-	35	-	-	-36!
Cc1ccc(C2CC(=O)N(Cc3ccccc3)c3c2c(C)nn3-c2nc(C)cc(C)n2)cc1 (stereo not drawn)	-	-	-	-	-
C=CCSc1nnc(C)c(/C=C/Nc2ccc(Cl)cc2)n1	-	74.2	-	-	-
Cc1cc(N2CCCC2)c(F)cc1/C=C\[N+](=O)[O-]	-	400	-	-	-
CN(C(=O)COC(=O)c1cccc(F)c1)c1ccccc1	-	-	-	-	-
CCOc1c(Cl)cc(CNc2ccc(S(N)(=O)=O)cc2)cc1OC	-	-	-	-	-41
SMILES	TRHR PAM	D1 agonist	D1 PAM	TRHR ag	D1 antagonist
COc1ccc(OC)c(/C=N/N=C(\N)c2nonc2N)c1	-	-	-	-	-30
CCCCCc1cc(=O)oc2c(C(CCN3CCCC3)c3ccc(N(C)C)cc3)c(OC)cc(OC)c12 (stereo not drawn)	-	-	-	-	-
COc1ccc(C(=O)NC2(C(F)(F)F)C(=O)NC(C)=C2C#N)cc1 (stereo not drawn)	41	-	-	-	-
O=C1CN(S(=O)(=O)c2c(F)cccc2F)CCN1S(=O)(=O)c1ccc2c(c1)OCCO2	-	-	-	-	-
Cc1cc(C)c(S(=O)(=O)NCC(c2cccs2)S(=O)(=O)c2ccccc2)c(C)c1 (stereo not drawn)	-	-	-	-	.
CCOc1ccccc1C(=O)Oc1c(S(=O)(=O)c2ccc(C)cc2)c(C)nn1-c1ccccc1	-	-	-	-	-
C/C(CC(=O)Nc1ccc2c(c1)OCCO2)=N\NC(=O)COc1ccccc1	37.2	-	-	-	-
Cc1ccc(C(=O)CSc2nc3cc(C(=O)NC4CCCC4)ccc3c(=O)n2CC2CCCO2)cc1 (stereo not drawn)	-	-	-	-	-
O=C(CN1C(=O)COc2ccc(S(=O)(=O)N3CCOCC3)cc21)N1CCN(c2ccccc2F)CC1	33	-	-	-	-
C/C(=N\NC(=O)c1ccco1)c1ccc(NC(=O)c2ccccc2)cc1	-	-	-	-	-33
COc1ccccc1N1CCN(CCCNC(=O)c2nnc(Cc3ccc(F)cc3Cl)o2)CC1	-	-	-	-	-39
C=CCn1c(COc2ccccc2F)nnc1SCCN1C(=O)c2ccccc2C1=O	38.4	-	-	-	-
C=Cc1ccc(Cn2c(=O)n(CC3CCC(C(=O)NC(C)C)CC3)c(=O)c3sccc32)cc1 (stereo not drawn)	-	-	-	-	-
CCCN1C2CCCC1CC(NC(=O)c1ccc(Br)cc1)C2 (stereo not drawn)	-	-	-	-	-48
CCCOc1ccc(NC(=O)c2c(-c3ccccc3)noc2C)cc1	-	-	-	-	-
COc1ccc(S(=O)(=O)Nc2ccc3c(c2)OCCO3)cc1Cl	-	-	-	-	-32.0
CCN(CC)c1ccc(/C=C2/C(=O)c3ccc(C(=O)O)cc3C2=O)cc1	41.3	260.9	-	187.8	-
COc1ccc(CC(=O)OCC(=O)c2c(N)n(C)c(=O)n(C)c2=O)cc1OC	-	-	-	-	-
COc1ccc(CN2CCN(c3ccc(F)cc3)CC2)c(OC)c1OC	-	-	-	-	-
CN1Cc2c(N3CCOCC3)nc3sc(C#N)c(N)c3c2CC1(C)C	-	-	-	-	-
Cc1cccc(C(=O)NC(=S)NNC(=O)Cc2ccccc2)c1	-	72	-	-	-
O=S(=O)(c1ccc(Cl)cc1)c1nnn2c1nc(NCc1ccccc1)c1sccc12	-	-	-	-	-
CC(C)(C)NC(=O)NC(=O)CSc1ccc(S(=O)(=O)N2CCCCC2)cn1	-	-	-	-	-39
Cc1nn(-c2ccccc2)c(C)c1/C=C/C(=O)OCC(=O)Nc1ccc(C(N)=O)cc1	-	-	-	-	-
COc1nnc(-c2ccc(N3CCOCC3)c(NC(=O)c3ccco3)c2)c2ccccc12	-	-	-	-	-91.6
SMILES	TRHR PAM	D1 agonist	D1 PAM	TRHR ag	D1 antagonist
COc1ccc([C@H]2CC(=O)C=C(c3ccccc3OC)C2)cc1OC	-	-	-	-	-46
CC(=O)Nc1ccc(S(=O)(=O)N2CCC(C(=O)c3ccc(Cl)cc3)CC2)cc1	-	-	-	-	-44
Cc1cc(C)cc(-n2c(C)cc(/C=N\NC(=O)COc3cccc4cccnc34)c2C)c1	-	45	-	-	-
CCOc1ccc(NC(=O)c2ccc(Br)o2)c([N+](=O)[O-])c1	-	-	-	-	-45
CCOC(=O)c1cccnc1SCC(=O)Nc1ccc(C)cc1C	-	-	-	-	-
CN1CCN(c2ccc(NC(=O)c3ccc(C(F)(F)F)cc3)cn2)CC1	-	-	-	-	-41.3
COc1ccc(NC(=O)Cn2cc(S(=O)(=O)c3ccccc3)c(=O)c3cc4c(cc32)OCO4)cc1	-	-	-	-	-46.6
Cc1cc(NC(=O)c2ccccc2)n(C(C)(C)C)n1	-	-	-	-	-33
CCOC(=O)c1cccc(N/C=C/C(=O)c2ccc(OC)c(OC)c2)c1	-	-	-	-	-
Nc1ccc2nc3c(=O)n(C4CCCCC4)c(=O)[nH]c3nc2c1	-	276	-	128	-
COc1cccc(-n2nnc(S(=O)(=O)c3ccc(C)cc3)c2N)c1	-	-	-	-	-35.9

Screens deposited in PubChem by National Center for Advancing Translational Sciences (NCATS).
